Data as given in PubChem BioAssay (NCATS).
Inconclusive results are not listed. The source made the active and inactive calls. Calls come from the whole dose curve; as a rule, active = well fitted inhibition curve with a large enough effect; inconclusive = small, poorly fitted or top-dose-only effect; inactive = flat fitted curve, though single readings scatter.

What follows are compounds tested against Calcium and integrin-binding protein 1 (Homo sapiens) (UniProt Q99828) (assay: Primary qHTS for Identification of Calcium Integrin Binding Protein 1 (CIB1) Competitor (AID 1508620; note: top concentration of the series differs between compounds)). Conditions: CIB1-GST / FITC-alphaIIb peptide fluorescence polarization; series mostly up to 114 µM; activity change, negative = inhibition: at the top concentration.
Sequence of Calcium and integrin-binding protein 1 (Homo sapiens) (Q99828 whole entry, looked up): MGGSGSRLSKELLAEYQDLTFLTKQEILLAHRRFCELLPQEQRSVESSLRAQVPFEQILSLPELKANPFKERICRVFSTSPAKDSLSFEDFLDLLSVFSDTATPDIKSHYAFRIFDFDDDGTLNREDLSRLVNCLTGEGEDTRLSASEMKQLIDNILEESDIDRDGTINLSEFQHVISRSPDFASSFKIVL
In short: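 Fluorescence polarization competition: GST-tagged CIB1 (1 uM final) preincubated with compound 15 min at room temperature, then FITC-labelled alphaIIb peptide (100 nM final) added. After 15 min at room temperature, polarization read at Ex 480/Em 540.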
% is set by controls: 0 for no effect and ±100 for the full control effect.

SMILES | activity change, negative = inhibition
CC(=O)O[C@]1(C(C)=O)CC[C@H]2[C@@H]3C[C@H](C)C4=CC(=O)C=C[C@]4(C)[C@@]3(F)[C@@H](O)C[C@@]21C | 2.05% (inactive)
C[C@@H]1O[C@@H](O[C@H]2[C@H](O)[C@@H](O[C@@H]3O[C@H](CO)[C@@H](O)[C@H](O[C@@H]4O[C@H](CO)[C@@H](O)[C@H](O)[C@H]4O)[C@H]3O)[C@H](O[C@H]3CC[C@@]4(C)C(=CC[C@@H]5C4CC[C@@]4(C)C5C[C@@H]5OC6(CC[C@@](C)(CO[C@@H]7O[C@H](CO)[C@@H](O)[C@H](O)[C@H]7O)O6)[C@@H](C)[C@@H]54)C3)O[C@@H]2CO)[C@H](O)[C@H](O)[C@H]1O (stereo partly specified) | -1.49% [at 12.4 µM] (inactive)
C=C[C@H]1[C@H](O[C@@H]2O[C@H](CO)[C@@H](O)[C@H](O)[C@H]2O)OC=C(C(=O)OC)[C@H]1C/C=C(/C=O)[C@@H]1C(C(=O)OC)=CO[C@@H](O[C@@H]2O[C@H](CO)[C@@H](O)[C@H](O)[C@H]2O)[C@@H]1C=C | 3.41% [at 30.2 µM] (inactive)
C=C[C@@](C)(O)CC/C=C(\C)C(=O)O[C@@H]1[C@@H]2O[C@]2(C)[C@H]2[C@H](O[C@@H]3O[C@H](CO)[C@@H](O)[C@H](O)[C@H]3O)OC=C[C@@]12O | 3.3% [at 57.7 µM] (inactive)
C[C@@H]1O[C@@H](OC[C@H]2O[C@@H](OC(CCCCc3ccc(O)cc3)CCc3ccc(O)cc3)[C@H](O)[C@@H](O)[C@@H]2O)[C@H](O)[C@H](O)[C@H]1O (stereo partly specified) | -2.03% [at 30.2 µM] (inactive)
CC1CCC2(OC1)OC1CC3C4CC=C5CC(O)CC(O[C@@H]6OC[C@@H](O)[C@H](O)[C@H]6O)C5(C)C4CCC3(C)C1(O)C2C (stereo partly specified) | 4.44% [at 30.2 µM] (inactive)
